# From PubChem BioAssay AID1159580 (chemical genetic matrix, 2015)
# Values joined by “and” are separate entries in the source; they are usually repeats but may differ in a detail not shown here. Identical values can stand only once. The campaign covered roughly 5,500 compounds. About 2,000 (36%) were called active. Not shown: some 18% with an inconclusive outcome. The list shows a part of the results. Values without a mark were called inactive. Rule as the data show it: active = normalized growth mostly below about 0.91 (no sharp cut-off); inconclusive = no clear call, values can overlap the other calls; inactive = mostly above about 0.92.
# Experiment: chemical genetic growth profiling, strain panel (AID 1159580);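 also: tested at 20 µM; growth read once vehicle control cultures reached saturation at 30 °C; 1 = growth at the plate median or of vehicle wells; lower values mean less growth of the strain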
# Conditions: growth OD
compound,measurement,setting,value
NC1(C(=O)O)CCC1,normalized growth,"S. cerevisiae deletion strains, locus YAL013W, strain DEP1, hits give low values",0.911
same,normalized growth,"S. cerevisiae deletion strains, locus YBR021W, strain FUR4, hits give low values",0.992
same,normalized growth,"S. cerevisiae deletion strains, locus YBR229C, strain ROT2, hits give low values",1.01
same,normalized growth,"S. cerevisiae deletion strains, locus YCL029C, strain bik1, hits give low values",0.997
same,normalized growth,"S. cerevisiae deletion strains, locus YDL035C, strain GPR1, hits give low values",0.956
same,normalized growth,"S. cerevisiae deletion strains, locus YDL074C, strain BRE1, hits give low values",0.836
same,normalized growth,"S. cerevisiae deletion strains, locus YDL101C, strain DUN1, hits give low values",0.992
same,normalized growth,"S. cerevisiae deletion strains, locus YDL134C, strain PPH21, hits give low values",1.01
same,normalized growth,"S. cerevisiae deletion strains, locus YDL185W, strain tfp1, hits give low values",0.974
same,normalized growth,"S. cerevisiae deletion strains, locus YDL192W, strain arf1, hits give low values",0.974
same,normalized growth,"S. cerevisiae deletion strains, locus YDR101C, strain arx1, hits give low values",0.966
same,normalized growth,"S. cerevisiae deletion strains, locus YDR150W, strain NUM1, hits give low values",1
same,normalized growth,"S. cerevisiae deletion strains, locus YDR162C, strain NBP2, hits give low values",0.99
same,normalized growth,"S. cerevisiae deletion strains, locus YDR318W, strain mcm21, hits give low values",0.963
same,normalized growth,"S. cerevisiae deletion strains, locus YDR388W, hits give low values",0.988
same,normalized growth,"S. cerevisiae deletion strains, locus YDR502C, strain sam2, hits give low values",0.936
same,normalized growth,"S. cerevisiae deletion strains, locus YEL061C, strain CIN8, hits give low values",1
same,normalized growth,"S. cerevisiae deletion strains, locus YER110C, hits give low values",0.959
same,normalized growth,"S. cerevisiae deletion strains, locus YER155C, strain BEM2, hits give low values",1.03
same,normalized growth,"S. cerevisiae deletion strains, locus YER167W, strain BCK2, hits give low values",0.952
same,normalized growth,"S. cerevisiae deletion strains, locus YGL078C, strain dbp3, hits give low values",0.996
same,normalized growth,"S. cerevisiae deletion strains, locus YGL086W, strain mad1, hits give low values",0.955
same,normalized growth,"S. cerevisiae deletion strains, locus YGL248W, strain PDE1, hits give low values",1.01
same,normalized growth,"S. cerevisiae deletion strains, locus YGR078C, strain PAC10, hits give low values",0.868
same,normalized growth,"S. cerevisiae deletion strains, locus YGR135W, strain pre9, hits give low values",0.915
same,normalized growth,"S. cerevisiae deletion strains, locus YGR229C, strain SMI1, hits give low values",0.717 (active)
same,normalized growth,"S. cerevisiae deletion strains, locus YGR252W, strain gcn5, hits give low values",0.894
same,normalized growth,"S. cerevisiae deletion strains, locus YHR030C, strain SLT2, hits give low values",0.996 and 1
same,normalized growth,"S. cerevisiae deletion strains, locus YHR079C, strain IRE1 (second series), hits give low values",0.982
same,normalized growth,"S. cerevisiae deletion strains, locus YHR079C, strain IRE1, hits give low values",1.01
same,normalized growth,"S. cerevisiae deletion strains, locus YHR094C, strain hxt1, hits give low values",0.992
same,normalized growth,"S. cerevisiae deletion strains, locus YHR129C, strain ARP1, hits give low values",0.971
same,normalized growth,"S. cerevisiae deletion strains, locus YHR200W, strain rpn10, hits give low values",0.968
same,normalized growth,"S. cerevisiae deletion strains, locus YIL066C, strain RNR3, hits give low values",0.966
same,normalized growth,"S. cerevisiae deletion strains, locus YIL073C, strain SPO22, hits give low values",0.895
same,normalized growth,"S. cerevisiae deletion strains, locus YIL125W, strain kgd1, hits give low values",0.996
same,normalized growth,"S. cerevisiae deletion strains, locus YIR030C, strain dcg1, hits give low values",0.988
same,normalized growth,"S. cerevisiae deletion strains, locus YJL095W, strain BCK1, hits give low values",0.88 and 0.998
same,normalized growth,"S. cerevisiae deletion strains, locus YJL134W, strain LCB3, hits give low values",0.997
same,normalized growth,"S. cerevisiae deletion strains, locus YJL168C, strain set2, hits give low values",0.978
same,normalized growth,"S. cerevisiae deletion strains, locus YJL187C, strain SWE1 (second series), hits give low values",0.997
same,normalized growth,"S. cerevisiae deletion strains, locus YJR043C, strain POL32, hits give low values",0.83 (active)
same,normalized growth,"S. cerevisiae deletion strains, locus YJR066W, strain TOR1, hits give low values",0.932
same,normalized growth,"S. cerevisiae deletion strains, locus YJR075W, strain HOC1, hits give low values",0.891
same,normalized growth,"S. cerevisiae deletion strains, locus YKL009W, strain mrt4, hits give low values",0.98
same,normalized growth,"S. cerevisiae deletion strains, locus YKL068W, hits give low values",0.996
same,normalized growth,"S. cerevisiae deletion strains, locus YKL085W, strain MDH1 (second series), hits give low values",1.01
same,normalized growth,"S. cerevisiae deletion strains, locus YKL085W, strain MDH1, hits give low values",1.01
same,normalized growth,"S. cerevisiae deletion strains, locus YKL190W, strain CNB1, hits give low values",0.981
same,normalized growth,"S. cerevisiae deletion strains, locus YKR001C, strain vps1, hits give low values",0.92
same,normalized growth,"S. cerevisiae deletion strains, locus YLR039C, strain RIC1, hits give low values",0.991
same,normalized growth,"S. cerevisiae deletion strains, locus YLR058C, strain SHM2, hits give low values",1.01
same,normalized growth,"S. cerevisiae deletion strains, locus YLR102C, strain apc9, hits give low values",0.986
same,normalized growth,"S. cerevisiae deletion strains, locus YLR113W, strain HOG1, hits give low values",0.996
same,normalized growth,"S. cerevisiae deletion strains, locus YLR262C, strain YPT6, hits give low values",1.1
same,normalized growth,"S. cerevisiae deletion strains, locus YLR268W, strain sec22, hits give low values",0.951
same,normalized growth,"S. cerevisiae deletion strains, locus YLR330W, strain CHS5, hits give low values",1
same,normalized growth,"S. cerevisiae deletion strains, locus YLR342W, strain FKS1 (second series), hits give low values",0.955
same,normalized growth,"S. cerevisiae deletion strains, locus YLR371W, strain rom2, hits give low values",0.995
same,normalized growth,"S. cerevisiae deletion strains, locus YLR418C, strain cdc73, hits give low values",0.732 (active)
same,normalized growth,"S. cerevisiae deletion strains, locus YML016C, strain PPZ1, hits give low values",0.994
same,normalized growth,"S. cerevisiae deletion strains, locus YML032C, strain rad52, hits give low values",0.977
same,normalized growth,"S. cerevisiae deletion strains, locus YML124C, strain tub3, hits give low values",0.994
same,normalized growth,"S. cerevisiae deletion strains, locus YMR078C, strain ctf18, hits give low values",0.988
same,normalized growth,"S. cerevisiae deletion strains, locus YMR223W, strain ubp8, hits give low values",0.935
same,normalized growth,"S. cerevisiae deletion strains, locus YMR263W, strain SAP30, hits give low values",0.929
same,normalized growth,"S. cerevisiae deletion strains, locus YMR307W, strain GAS1, hits give low values",0.986
same,normalized growth,"S. cerevisiae deletion strains, locus YNL067W, strain RPL9B, hits give low values",0.952
same,normalized growth,"S. cerevisiae deletion strains, locus YNL128W, strain TEP1, hits give low values",0.986
same,normalized growth,"S. cerevisiae deletion strains, locus YNL153C, strain GIM3, hits give low values",0.883
same,normalized growth,"S. cerevisiae deletion strains, locus YNL183C, strain NPR1, hits give low values",0.916
same,normalized growth,"S. cerevisiae deletion strains, locus YNL233W, strain BNI4, hits give low values",0.92
same,normalized growth,"S. cerevisiae deletion strains, locus YNL250W, strain rad50, hits give low values",0.948
same,normalized growth,"S. cerevisiae deletion strains, locus YNL271C, strain bni1, hits give low values",0.966
same,normalized growth,"S. cerevisiae deletion strains, locus YNL298W, strain CLA4, hits give low values",0.981
same,normalized growth,"S. cerevisiae deletion strains, locus YNL307C, strain MCK1, hits give low values",0.894 (active)
same,normalized growth,"S. cerevisiae deletion strains, locus YNL322C, strain KRE1, hits give low values",0.997
same,normalized growth,"S. cerevisiae deletion strains, locus YNR052C, strain pop2, hits give low values",0.999
same,normalized growth,"S. cerevisiae deletion strains, locus YOL006C, strain TOP1, hits give low values",0.934
same,normalized growth,"S. cerevisiae deletion strains, locus YOL012C, strain htz1",1.73
same,normalized growth,"S. cerevisiae deletion strains, locus YOL147C, strain pex11, hits give low values",0.99
same,normalized growth,"S. cerevisiae deletion strains, locus YOR061W, strain CKA2, hits give low values",1
same,normalized growth,"S. cerevisiae deletion strains, locus YOR069W, strain VPS5, hits give low values",1
same,normalized growth,"S. cerevisiae deletion strains, locus YOR136W, strain idh2, hits give low values",0.973
same,normalized growth,"S. cerevisiae deletion strains, locus YOR144C, strain elg1, hits give low values",0.994
same,normalized growth,"S. cerevisiae deletion strains, locus YOR184W, strain ser1, hits give low values",0.875
same,normalized growth,"S. cerevisiae deletion strains, locus YOR231W, strain MKK1, hits give low values",0.989
same,normalized growth,"S. cerevisiae deletion strains, locus YOR316C, strain cot1, hits give low values",0.987
same,normalized growth,"S. cerevisiae deletion strains, locus YPL055C, strain LGE1, hits give low values",0.876
same,normalized growth,"S. cerevisiae deletion strains, locus YPL241C, strain CIN2, hits give low values",0.998
same,normalized growth,"S. cerevisiae deletion strains, locus YPL256C, strain CLN2, hits give low values",0.995
same,normalized growth,"S. cerevisiae deletion strains, locus YPR119W, strain clb2, hits give low values",0.999
same,normalized growth,"S. cerevisiae deletion strains, locus YPR141C, strain kar3, hits give low values",0.981
same,normalized growth,"S. cerevisiae deletion strains, locus YPR163C, strain tif3, hits give low values",0.996
same,normalized growth,"S. cerevisiae deletion strains, locus YPR167C, strain met16, hits give low values",0.992
same,normalized growth,"S. cerevisiae deletion strains, strain wtn01, hits give low values",0.927
same,normalized growth,"S. cerevisiae strains, strain wild type, hits give low values",0.925
